Most compounds without a hit are left out; they make up all but 1.4% or so of the library.
NS1 function inh: inhibitors of influenza NS1 protein function; Potency, µM (highest dose often 46.1 µM); AID 2326; hit rate 0.4% among 270,000; calls by dose curve; further: actives are rising curves; nearly all actives have a fitted effect of over 50% in size
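S. cerevisiae expressing influenza A NS1, grown in glucose, washed, then diluted 1:100 into pH 6.0 -URA galactose medium with 23 nl compound. Growth recovery read as OD600; NS1-free strain serves as control.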
SARS PLpro yeast: inhibitors of SARS-CoV papain-like protease in yeast | S. cerevisiae expressing SARS-CoV PLpro, growth rescue | hit rate 0.19% among 330,000 | Potency, µM (doses to about 32.9 µM), usual class: activators; calls by dose curve; further: nearly all actives have a fitted effect of over 55% in size
AmpC detergent: inhibitors of E. coli AmpC beta-lactamase with detergent; P00811; AmpC hydrolysis of nitrocefin, absorbance 480 nm, 0.01% Triton; Potency, µM (titrated, usually from 114 µM), usual class: inhibitors; hit rate 0.041% among 370,000; AID 485294; further: nearly all actives have a fitted effect of over 25% in size
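AmpC (5.3 nM in the dispensed reagent) in 20 mM phosphate pH 7.0 with 0.01% (detergent screen) or 0.0001% Triton X-100 was preincubated with compounds for 15 min at room temperature. Nitrocefin was then added from an 800 uM solution, and hydrolysis was followed at 480 nm.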
Giardia FBPA inh: Giardia lamblia aldolase inhibition | A8B2U2 | purified Giardia FBPA | Potency, µM (highest dose often 59.6 µM), hits mostly inhibitors | hit rate 0.71% among 290,000; further: nearly all actives have a fitted effect of over 55% in size
Target sequence (A8B2U2 whole entry, looked up): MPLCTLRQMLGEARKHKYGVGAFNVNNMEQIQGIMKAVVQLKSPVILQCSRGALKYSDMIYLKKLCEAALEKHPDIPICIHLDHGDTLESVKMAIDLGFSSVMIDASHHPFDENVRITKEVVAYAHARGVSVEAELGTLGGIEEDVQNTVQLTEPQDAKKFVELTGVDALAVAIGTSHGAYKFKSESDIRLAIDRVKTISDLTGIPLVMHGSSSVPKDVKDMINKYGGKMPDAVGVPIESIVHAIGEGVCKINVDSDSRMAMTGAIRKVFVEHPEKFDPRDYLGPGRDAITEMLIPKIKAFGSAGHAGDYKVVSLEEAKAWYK
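40 nM FBPA preincubated 10 min at RT with compound (up to 57.5 uM final), then substrate plus GAPDH/TPI/NAD/arsenate coupling and diaphorase/resazurin added. Fluorescence read after 20 min at RT, 525/598 nm.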
AmpC no deterg: blocks E. coli AmpC beta-lactamase in detergent-free assay. Potency, µM (doses to about 57.1 µM), hits mostly inhibitors. AID 485341. P00811. AmpC nitrocefin hydrolysis, absorbance 480 nm, 0.0001% Triton. hit rate 0.52% among 330,000; further: nearly all actives have a fitted effect of over 20% in size
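AmpC (5.3 nM in the dispensed reagent) in 20 mM phosphate pH 7.0 with 0.01% (detergent screen) or 0.0001% Triton X-100 was preincubated with compounds for 15 min at room temperature. Nitrocefin was then added from an 800 uM solution, and hydrolysis was followed at 480 nm.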
Of the large screens only hits and unclear results are named; the others gave an inactive call. Unless noted, the call rests on the fitted dose curve; in most records, active means well fitted curve in the direction sought with a large enough effect; inconclusive means small, poorly fitted or top-dose-only effect, or another doubt; inactive means no such curve, though single readings can be large; an effect the other way counts as inactive or inconclusive.

COc1ccc(-c2csc(Nc3ccc(S(N)(=O)=O)cc3)n2)cc1OC	AmpC no deterg 16µM (no result: NS1 function inh)
CC1=NN(c2ccc(C)cc2)C(=O)/C1=C/c1ccc(-c2cc([N+](=O)[O-])ccc2O)o1	AmpC no deterg 15.8µM
O=C(CC1Oc2ccccc2NC1=O)NCCCN1CCOCC1 (stereo not given)	AmpC detergent inconclusive, AmpC no deterg 2.51µM
O=C(O)Cn1c(=O)c2c3c(sc2n(Cc2ccccc2)c1=O)CCCC3	none
CCN(CC)c1ccc(NC(=O)CSc2nc3ccccc3c(=O)[nH]2)cc1	AmpC detergent inconclusive, AmpC no deterg 20µM
O=C(CCCCCNC(=S)Nc1ccc(Cl)cc1)C[N+](=O)[O-]	AmpC no deterg 20µM
Cn1cc(Cl)c(C(=O)Nc2cccc(Cl)c2Cl)n1	AmpC no deterg 7.1µM
C/C(=N\N=C1\NC(=O)C(CC(=O)NCc2ccccc2)S1)C(C)C (stereo not given)	none (no result: NS1 function inh)
CCCc1cc(=O)oc2cc(OCC(=O)Nc3ccc(S(N)(=O)=O)cc3)ccc12	AmpC detergent 56.2µM, AmpC no deterg 28.2µM
CCOc1ccccc1NC(=O)CCNS(=O)(=O)c1cccc2nsnc12	none
CC1Cc2nc(SCC(=O)N3CCN(c4ccccc4)CC3)n(C)c(=O)c2S1 (stereo not given)	AmpC detergent inconclusive, AmpC no deterg 1.58µM
COc1cc(CC(=O)OC2CCOC2=O)cc(OC)c1OC (stereo not given)	none
CCCn1nc(NS(=O)(=O)c2cccc3nonc23)c2cc3cc(C)ccc3nc21	none (no result: Giardia FBPA inh)
CC(C)CNC(=O)CSc1nnc2ccccn12	none (no result: NS1 function inh)
CCn1c(SCC(=O)NCc2ccccc2)nc2c(c1=O)SC(C)C2 (stereo not given)	AmpC no deterg 1.58µM
Cc1ccc(-c2csc3ncn(CC(=O)N4CCOCC4)c(=O)c23)cc1	AmpC detergent inconclusive
CC(Oc1ccc(Br)cc1)C(=O)Nc1ccc(S(=O)(=O)Nc2nccs2)cc1 (stereo not given)	AmpC detergent inconclusive (no result: Giardia FBPA inh)
COC(=O)[C@@]1(C)[C@H]2C(=O)N(Cc3ccccc3)C(=O)[C@H]2[C@H]2CN=C(SCc3ccc(Cl)cc3)N21	none (no result: NS1 function inh, AmpC detergent, Giardia FBPA inh)
Cc1ccc(CNC(=O)Cn2c3ncccc3c(=O)n2-c2ccc(C)cc2)cc1	none (no result: NS1 function inh, SARS PLpro yeast, Giardia FBPA inh, AmpC no deterg)
Cc1cc(C)nc(/N=C2\NC(=O)CC(C(=O)O)N2CCc2c[nH]c3ccccc23)n1 (stereo not given)	none
O=C(/C=C\NCC(=O)c1ccccc1)c1ccc(F)cc1	AmpC no deterg 17.8µM
CN(Cc1c(C(=O)N/N=C/c2ccccc2)nnn1-c1nonc1N)c1ccccc1	none
N=C1C(c2nc3ccccc3s2)=C(O)CN1CCCO	none
CN(c1ccccc1)S(=O)(=O)c1cccc(NC(=O)c2ccc(=O)[nH]n2)c1	AmpC no deterg 2µM (no result: NS1 function inh, AmpC detergent, Giardia FBPA inh)
Oc1ccc2c(c1)OCC1(O)Cc3cc(O)c(O)cc3C21 (stereo not given)	Giardia FBPA inh 17.7µM (no result: NS1 function inh, SARS PLpro yeast, AmpC detergent, AmpC no deterg)
CCOC(=O)Nc1ccc(S(=O)(=O)Nn2cnnc2)cc1	NS1 function inh inconclusive, SARS PLpro yeast 22.4µM
CCOc1ccc(S(=O)(=O)Nc2cc(Sc3ncn[nH]3)c3oc(=O)sc3c2)cc1	AmpC no deterg 5.62µM
COc1ccc(Cn2c3nc4ccccc4nc3c3c(=O)n(Cc4ccco4)cnc32)cc1	NS1 function inh 8.91µM
CC(C)(C)OC(=O)N[C@@H](Cc1ccccc1)C(=O)N[C@@H](CO)[C@H](O)[C@@H]1C[C@@H]1C(=O)N1CCCC1	AmpC detergent inconclusive
Cc1cccc(CNc2cc(-c3cccnc3)ncn2)c1	none (no result: NS1 function inh, SARS PLpro yeast, AmpC detergent, AmpC no deterg)
Fc1ccc(CSc2nncn2NC/C=C/c2ccccc2)cc1	AmpC no deterg 7.1µM
OCCN1CCN(Cc2cc(Cl)c3cccnc3c2O)CC1	SARS PLpro yeast 17.8µM, Giardia FBPA inh inconclusive
Cc1cc(OCc2ccccc2)ccc1/C(O)=C1/C(=O)C(=O)N(Cc2cccnc2)C1c1ccncc1 (stereo not given)	Giardia FBPA inh inconclusive
CCC(=O)Nc1cccc(NC(=O)c2ccc3c(c2)OCO3)c1	AmpC no deterg 0.141µM
CC(=O)OC1CC2CCC1(C)C2(C)C (stereo not given)	none (no result: NS1 function inh, SARS PLpro yeast, AmpC detergent, AmpC no deterg)
Cc1ccc(C)c(N(CC(=O)NC2CCCCC2)C(=O)c2snc(C(N)=O)c2N)c1	none
COc1ccc(C)cc1NS(=O)(=O)c1c(C(=O)N2CCC(C)CC2)c(C)n(C)c1C	none (no result: NS1 function inh, SARS PLpro yeast, Giardia FBPA inh, AmpC no deterg)
Cc1cccc2cc(/C=C/C(=O)c3ccco3)c(Cl)nc12	none
